Source: PubChem BioAssay (NCI)
This is part of a sample that, as a whole, favours compounds with a hit. Of some 83,000 tested, about 20% had one in any assay.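 Plates (96-well) were seeded with cells, treated with compound at one concentration, and incubated for 48 hours before percent growth was determined.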

What was measured:
Test in all cases: NCI-60 one-dose screen, 48 h (100 = growth as untreated, 0 = no growth, -100 = all killed)
Settings in all cases: 10 µM unless noted; active = growth percent below 10; inactive = the rest
NCI-H23 lung = system: NCI-H23 lung
NCI-H226 lung = system: NCI-H226 lung
NCI-H322M lung = system: NCI-H322M lung
HOP-62 NSCLC = system: HOP-62 NSCLC
NCI-H460 lung = system: NCI-H460 lung
786-0 renal = system: 786-0 renal
MDA-MB-231 breast = system: MDA-MB-231 breast
SF-268 CNS = system: SF-268 CNS
SF-539 CNS = system: SF-539 CNS
M14 melanoma = system: M14 melanoma
PC-3 prostate = system: PC-3 prostate
UACC-62 melanoma = system: UACC-62 melanoma
SK-MEL-28 melanoma = system: SK-MEL-28 melanoma
UO-31 renal = system: UO-31 renal
OVCAR-5 ovarian = system: OVCAR-5 ovarian
OVCAR-3 ovarian = system: OVCAR-3 ovarian
NCI/ADR-RES ovarian = system: NCI/ADR-RES ovarian
SW-620 colon = system: SW-620 colon
MCF7 breast = system: MCF7 breast
KM12 colon = system: KM12 colon

Measured: growth

O=CN1N=C(c2ccccc2)CC1c1sc(N(CCCl)CCCl)nc1Cl (stereo not given)
inactive: NCI-H23 lung 87.5% | NCI-H226 lung 85.1% | NCI-H322M lung 82.4% | HOP-62 NSCLC 86.9% | NCI-H460 lung 106% | 786-0 renal 104% | MDA-MB-231 breast 77.8% | SF-268 CNS 101% | SF-539 CNS 109% | M14 melanoma 103% | PC-3 prostate 82.5% | UACC-62 melanoma 67.5% | SK-MEL-28 melanoma 98.7% | UO-31 renal 71.7% | OVCAR-5 ovarian 90.6% | OVCAR-3 ovarian 96.1% | NCI/ADR-RES ovarian 93.6% | SW-620 colon 105% | MCF7 breast 90.1% | KM12 colon 98.9%

O=C(/C=C/c1ccccc1)N[C@@H](CO)Cc1cnc[nH]1
inactive: NCI-H23 lung 113% | NCI-H226 lung 94% | NCI-H322M lung 101% | HOP-62 NSCLC 101% | NCI-H460 lung 105% | 786-0 renal 103% | MDA-MB-231 breast 98.9% | SF-268 CNS 101% | SF-539 CNS 95.6% | M14 melanoma 105% | PC-3 prostate 97.9% | UACC-62 melanoma 110% | SK-MEL-28 melanoma 99.4% | UO-31 renal 98.2% | OVCAR-5 ovarian 98.3% | OVCAR-3 ovarian 112% | NCI/ADR-RES ovarian 98% | SW-620 colon 106% | MCF7 breast 98.7% | KM12 colon 105%

CCC(CO)NC1CCCCC1 (stereo not given)
inactive: NCI-H23 lung 87.5% | NCI-H226 lung 114% | NCI-H322M lung 97.2% | HOP-62 NSCLC 88.7% | NCI-H460 lung 100% | 786-0 renal 76% | MDA-MB-231 breast 58% | SF-268 CNS 86.9% | SF-539 CNS 17.7% | M14 melanoma 84.6% | PC-3 prostate 92.2% | UACC-62 melanoma 91.9% | SK-MEL-28 melanoma 102% | UO-31 renal 66% | OVCAR-5 ovarian 92.4% | OVCAR-3 ovarian 100% | NCI/ADR-RES ovarian 80.9% | SW-620 colon 34.6% | MCF7 breast 63.4% | KM12 colon 54.6%
